Results: ChEMBL document CHEMBL3988442, “University of Dundee, Small-Polar-MMV Screening Library” (2021)

Molecular target: Sialic acid-binding Ig-like lectin 9 (Homo sapiens) (UniProt Q9Y336)
Assay: Hs-Siglec9 ALPHAscreen SOP 20170721
Parameters: scale not given: direction of the effect not stated beside the values
Settings: 10 µM

Sialic acid-binding Ig-like lectin 9 (Homo sapiens), sequence (Q9Y336 whole entry): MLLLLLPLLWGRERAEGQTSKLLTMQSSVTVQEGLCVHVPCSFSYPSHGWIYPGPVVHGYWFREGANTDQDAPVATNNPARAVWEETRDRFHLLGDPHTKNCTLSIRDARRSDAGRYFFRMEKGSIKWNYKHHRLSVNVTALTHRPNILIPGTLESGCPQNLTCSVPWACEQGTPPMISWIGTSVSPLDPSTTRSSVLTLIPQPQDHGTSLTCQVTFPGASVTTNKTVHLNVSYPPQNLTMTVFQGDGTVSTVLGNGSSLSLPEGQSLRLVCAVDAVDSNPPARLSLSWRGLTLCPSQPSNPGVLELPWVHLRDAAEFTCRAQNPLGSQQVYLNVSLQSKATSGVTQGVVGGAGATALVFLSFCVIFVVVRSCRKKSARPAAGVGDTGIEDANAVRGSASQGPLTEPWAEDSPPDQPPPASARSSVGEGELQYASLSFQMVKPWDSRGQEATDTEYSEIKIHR

| SMILES | Percent Effect [%] |
| --- | --- |
| CC(Nc1cccc(CN2CCOC2=O)c1)C(=O)N1CCNC1=O (stereo not given) | 2.33 |
| COC[C@@H]1CC[C@H]2[C@H](CCN2S(=O)(=O)c2cccc(C)c2)O1 | -6.71 |
| O=C(c1ccc(F)cc1F)N1CC[C@H](O)[C@@H](N2CCOCC2)CC1 | 3.3 |
| COc1cccc(-n2nnc(C(=O)N3CCCC3)c2C)c1 | -7.88 |
| Cc1nc(C(=O)N2CCc3c(nc(-c4ccncc4)[nH]c3=O)C2)cs1 | 1.7 |
| CN1CCC/C1=N\S(=O)(=O)c1ccc(NC(=O)c2cccs2)cc1 | -0.824 |
| c1csc(-c2nc(CNC3CCc4ncnn4C3)cs2)c1 (stereo not given) | 2.55 |
| Cc1ccc(C(=O)N2Cc3c(CN4CCCCC4)nn(C)c3C2)cc1C | -4.75 |
| O=C1CC2(CCN(CC3CC3)C2)CN1c1ccc2c(c1)OCO2 (stereo not given) | -7.72 |
| COCc1nc(C(=O)NS(=O)(=O)c2ccc(C)cc2C)cs1 | 4.98 |
| Cc1nn(C)cc1CCC(=O)N1CCCC(n2cncn2)C1 (stereo not given) | 3.45 |
| COCC(=O)N1CCC2(CCN(Cc3ccccn3)CC2)CC1 | 6.7 |
| COc1ccccc1OCC(=O)NS(=O)(=O)c1ccc(C)s1 | 0.674 |
| Cc1ncsc1C(=O)N(Cc1cccnc1)C1CC1 | 10 |
| Cn1cnc2c1CCN(CCS(=O)(=O)c1ccccc1)C2 | 3.94 |
| CN(C(=O)Cc1c[nH]c2ccccc12)C1CCN(c2ccccn2)CC1 | -1.22 |
| CC1COCCN1C(=O)c1cccc(OCc2cscn2)c1 (stereo not given) | -10.6 |
| Cn1cccc1C(=O)N1CCCC2(CCCN2Cc2cccnc2)C1 (stereo not given) | -0.843 |
| CC(C)(C)c1n[nH]c(C2CN(C(=O)CCc3cscn3)CCO2)n1 (stereo not given) | 15.8 |
| CN(Cc1noc(C2CC2)n1)C1CCN(Cc2nnc(C3CC3)o2)C1 (stereo not given) | -1.39 |

| SMILES | Percent Effect [%] |
| --- | --- |
| CC(C)c1nn(C)c(N2CCOCC2)c1CNCC(=O)N(C)C | -8.89 |
| CS(=O)(=O)NCc1ncn2c1CN(C(=O)CC1CCCC1)CCC2 | -3.12 |
| Cc1nc(C2CCN(C(=O)CO)CC2)cc(N2CCOCC2)n1 | 8.92 |
| Cn1cc(CNCC2Cn3nnc(-c4ccccc4)c3CO2)cn1 (stereo not given) | 9.99 |
| CS(=O)(=O)c1ccccc1C(=O)NCCCN1CCc2ccccc2C1 | 2.07 |
| CCOC(=O)N1CCN(C(=O)c2ccc3ccn(C)c3c2)CC1 | 29 |
| Cc1ccc(-c2cc(CN3CCCC(Cn4cncn4)C3)on2)cc1 (stereo not given) | -2.07 |
| COc1ccc(C2CC(=O)Nc3c2nc2n3CCCC2)cc1OC (stereo not given) | 3.86 |
| Cn1cc(CN2CCCN(C(=O)c3cn4ccccc4n3)CC2)cn1 | -16.8 |
| CCc1ccc(NC(=O)C2OC(c3cccs3)=NN2C(C)=O)cc1 (stereo not given) | -5.11 |
| CC(=O)N1CCCN(CC(C)(O)c2cccc(C(F)(F)F)c2)CC1 (stereo not given) | 8.53 |
| c1ncn(CC2CN(Cc3noc(C4CC4)n3)CCO2)n1 (stereo not given) | 2.48 |
| Cc1c[nH]nc1C1CCCCN1C(=O)Cn1cc(Cl)cn1 (stereo not given) | -3.24 |
| Cc1cnn(CC2CCCCN2CCCS(N)(=O)=O)c1 (stereo not given) | -1.72 |
| Cn1cc(C(=O)N2CCCC(n3cccn3)C2)c2ccccc21 (stereo not given) | -2.42 |
| CC(=O)N1CCC2(CC1)C(=O)N(CC1CC1)c1ccccc12 | -0.719 |
| CC1CCN(C(=O)c2cccc3ncccc23)CC1 | 1.04 |
| O=C(c1cc2cc(F)ccc2[nH]1)N1CCC(Nc2cccnn2)CC1 | -3.05 |
| Cc1nccn1-c1cccc(C2CCCN2S(=O)(=O)N(C)C)n1 (stereo not given) | 13.1 |
| CC(C)CN1CCN(C)C2(CCN(Cc3ccsc3)CC2)C1=O | -3 |

Tested on: Trypanosoma cruzi
Assay: Trypanosoma cruzi phosphomannomutase and mannose-1-phosphate guanylyltransferase assay
Type: functional
Parameters: scale not given: direction of the effect not stated beside the values
Settings: 10 µM

| SMILES | Percent Effect [%] |
| --- | --- |
| CC(Nc1cccc(CN2CCOC2=O)c1)C(=O)N1CCNC1=O (stereo not given) | -5.16 |
| COC[C@@H]1CC[C@H]2[C@H](CCN2S(=O)(=O)c2cccc(C)c2)O1 | -4.38 |
| O=C(c1ccc(F)cc1F)N1CC[C@H](O)[C@@H](N2CCOCC2)CC1 | -1.58 |
| COc1cccc(-n2nnc(C(=O)N3CCCC3)c2C)c1 | 2.72 |
| Cc1nc(C(=O)N2CCc3c(nc(-c4ccncc4)[nH]c3=O)C2)cs1 | -2.62 |
| CN1CCC/C1=N\S(=O)(=O)c1ccc(NC(=O)c2cccs2)cc1 | 3.73 |
| c1csc(-c2nc(CNC3CCc4ncnn4C3)cs2)c1 (stereo not given) | 0.469 |
| Cc1ccc(C(=O)N2Cc3c(CN4CCCCC4)nn(C)c3C2)cc1C | -3.02 |
| O=C1CC2(CCN(CC3CC3)C2)CN1c1ccc2c(c1)OCO2 (stereo not given) | 1.07 |
| COCc1nc(C(=O)NS(=O)(=O)c2ccc(C)cc2C)cs1 | 1.97 |
| Cc1nn(C)cc1CCC(=O)N1CCCC(n2cncn2)C1 (stereo not given) | 1.21 |
| COCC(=O)N1CCC2(CCN(Cc3ccccn3)CC2)CC1 | 4.77 |
| COc1ccccc1OCC(=O)NS(=O)(=O)c1ccc(C)s1 | -0.746 |
| Cc1ncsc1C(=O)N(Cc1cccnc1)C1CC1 | 5.92 |
| Cn1cnc2c1CCN(CCS(=O)(=O)c1ccccc1)C2 | 2.21 |
| CN(C(=O)Cc1c[nH]c2ccccc12)C1CCN(c2ccccn2)CC1 | -3.81 |
| CC1COCCN1C(=O)c1cccc(OCc2cscn2)c1 (stereo not given) | 7.98 |
| Cn1cccc1C(=O)N1CCCC2(CCCN2Cc2cccnc2)C1 (stereo not given) | -1.85 |
| CC(C)(C)c1n[nH]c(C2CN(C(=O)CCc3cscn3)CCO2)n1 (stereo not given) | 4.41 |
| CN(Cc1noc(C2CC2)n1)C1CCN(Cc2nnc(C3CC3)o2)C1 (stereo not given) | -6.16 |

| SMILES | Percent Effect [%] |
| --- | --- |
| CC(C)c1nn(C)c(N2CCOCC2)c1CNCC(=O)N(C)C | 1.22 |
| CS(=O)(=O)NCc1ncn2c1CN(C(=O)CC1CCCC1)CCC2 | -4.77 |
| Cc1nc(C2CCN(C(=O)CO)CC2)cc(N2CCOCC2)n1 | 8.05 |
| Cn1cc(CNCC2Cn3nnc(-c4ccccc4)c3CO2)cn1 (stereo not given) | 4.97 |
| CS(=O)(=O)c1ccccc1C(=O)NCCCN1CCc2ccccc2C1 | 7.03 |
| CCOC(=O)N1CCN(C(=O)c2ccc3ccn(C)c3c2)CC1 | 7.47 |
| Cc1ccc(-c2cc(CN3CCCC(Cn4cncn4)C3)on2)cc1 (stereo not given) | -1.68 |
| COc1ccc(C2CC(=O)Nc3c2nc2n3CCCC2)cc1OC (stereo not given) | -4.56 |
| Cn1cc(CN2CCCN(C(=O)c3cn4ccccc4n3)CC2)cn1 | 4.04 |
| CCc1ccc(NC(=O)C2OC(c3cccs3)=NN2C(C)=O)cc1 (stereo not given) | 3.94 |
| CC(=O)N1CCCN(CC(C)(O)c2cccc(C(F)(F)F)c2)CC1 (stereo not given) | 2.42 |
| c1ncn(CC2CN(Cc3noc(C4CC4)n3)CCO2)n1 (stereo not given) | -1 |
| Cc1c[nH]nc1C1CCCCN1C(=O)Cn1cc(Cl)cn1 (stereo not given) | -2.96 |
| Cc1cnn(CC2CCCCN2CCCS(N)(=O)=O)c1 (stereo not given) | -2.01 |
| Cn1cc(C(=O)N2CCCC(n3cccn3)C2)c2ccccc21 (stereo not given) | -5.62 |
| CC(=O)N1CCC2(CC1)C(=O)N(CC1CC1)c1ccccc12 | -3.56 |
| CC1CCN(C(=O)c2cccc3ncccc23)CC1 | -1.21 |
| O=C(c1cc2cc(F)ccc2[nH]1)N1CCC(Nc2cccnn2)CC1 | -8.21 |
| Cc1nccn1-c1cccc(C2CCCN2S(=O)(=O)N(C)C)n1 (stereo not given) | 1.77 |
| CC(C)CN1CCN(C)C2(CCN(Cc3ccsc3)CC2)C1=O | 0.188 |
